MEP2 TOR yeast = modulators of MEP2-GFP levels in yeast, primary screen, S. cerevisiae, multiplex flow cytometry, MLPCN library | actives 0.51% (n = 330,000) | S. cerevisiae MEP2-GFP strain, 3 h; 100% = DMSO control level | GFP response vs DMSO, % at 10 µM;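 active = GFP response versus DMSO above a set limit, roughly screen mean plus 3 SD, cut at about 180% in these data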;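 also: median GFP fluorescence of the barcode-gated MEP2-GFP cells per well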
AGP1-GFP MLPCN = modulators of AGP1-GFP expression in yeast TOR pathway, primary screen, cell-based, multiplex flow cytometry, S. cerevisiae, MLPCN library | 3 h; GFP as percent of DMSO wells | GFP response vs DMSO, % at 10 µM | actives 0.02% (n = 320,000);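 active = GFP response relative to DMSO above a set limit, near screen average plus 3 SD, cut at about 150% in these data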;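 also: median GFP channel fluorescence of the gated AGP1 strain per well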
LAP4 TOR yeast = modulators of LAP4-GFP expression in yeast, primary screen, S. cerevisiae, multiplex flow cytometry, MLPCN library; AID 2023, 2009; actives 0.34% (n = 320,000); GFP response vs DMSO, % at 10 µM; 3 h; median GFP as percent of DMSO wells;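 active = GFP response vs DMSO above a set limit, about the screen mean plus 3 SD, cut at about 150% in these data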
CIT2 TOR yeast = modulators of CIT2-GFP expression in yeast, primary screen, S. cerevisiae, GFP fusion, multiplex flow cytometry, MLPCN library | S. cerevisiae CIT2-GFP strain, 3 h; 100 means same as DMSO wells | GFP response vs DMSO, % at 10 µM | actives 0.065% (n = 320,000) | AID 2029, 2009;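 active = GFP response relative to DMSO above a set limit, near the screen mean plus 3 SD, cut at about 150% in these data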;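 also: ratio of well median GFP fluorescence to mean of DMSO wells on the plate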
RPL19A-GFP yeast = RPL19A-GFP expression modulators in yeast, primary screen, cell-based, S. cerevisiae, multiplex flow cytometry, MLPCN; actives 0.3% (n = 330,000); percent response vs DMSO, % at 10 µM; S. cerevisiae RPL19A-GFP strain, 3 h; stronger effect = lower value;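 active = percent response vs DMSO below 50%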;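 also: median channel GFP fluorescence of the barcoded RPL19A-GFP strain; ratio of sample median GFP to plate DMSO average so 100% = DMSO; lower means less RPL19A-GFP as with rapamycin TOR inhibition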
LAP4 cherry2 = LAP4-GFP expression modulators in yeast, confirmation, cell-based, second cherry pick, flow cytometry. shares compounds with LAP4 TOR yeast. S. cerevisiae LAP4-GFP strain, 3 h. GFP response vs DMSO, % at 10 µM. actives 20% (n = 590). AID 2621, 2010;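 active = GFP signal as percent of the solvent control above about 150%, meaning raised reporter expression, limit read from the data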;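 also: ratio of well median GFP fluorescence to plate DMSO mean so 100% = DMSO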
MEP2-GFP pick2 = modulators of MEP2-GFP levels in yeast, confirmation, S. cerevisiae, flow cytometry GFP, second cherry picks; S. cerevisiae MEP2-GFP strain, 3 h; GFP response vs DMSO, % at 10 µM; shares compounds with LAP4 TOR yeast; actives 10% (n = 590);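 active = GFP signal above 150% of the solvent control wells, that is a rise of more than half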;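 also: median channel GFP fluorescence of all gated yeast cells per well; ratio of median GFP to plate DMSO average so 100% = DMSO level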
RPL19A GFP CP2 = RPL19A-GFP modulators in TOR pathway yeast, confirmation, cell-based, S. cerevisiae, flow cytometry, second cherry pick. shares compounds with LAP4 TOR yeast. AID 2623, 2010. S. cerevisiae RPL19A-GFP strain, 3 h; stronger effect = lower value; 100% means same as DMSO wells. GFP response vs DMSO, % at 10 µM. actives 3% (n = 590);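 active = under 65% GFP response relative to DMSO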;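 also: median GFP channel fluorescence per well over the all cells gate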
CIT2 GFP CP2 = modulators of CIT2-GFP expression in yeast, confirmation, flow cytometry, second cherry pick, single plex; shares compounds with LAP4 TOR yeast; S. cerevisiae CIT2-GFP strain, 3 h; DMSO control wells read 100%; GFP response vs DMSO, % at 10 µM; actives 8% (n = 590); AID 2624, 2010;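 active = GFP response vs DMSO above about 150%, limit read from the data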;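 also: median green fluorescence per well over all gated yeast cells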
AGP1-GFP pick2 = AGP1-GFP expression modulators, hit retest, confirmation, cell-based, flow cytometry, S. cerevisiae, cherry pick set 2; shares compounds with LAP4 TOR yeast; S. cerevisiae AGP1-GFP strain, 3 h; percent response vs DMSO, % at 10 µM; 590 tested, under 10 active;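 active = over 150 percent of DMSO response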;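 also: median GFP channel fluorescence over all cells without mother daughter split; sample median GFP divided by mean DMSO control so 100% equals DMSO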
Yeast autofluor = compound autofluorescence in yeast s288c, dose response, artefact control for yeast TOR pathway GFP screen, s288c strain. shares compounds with LAP4 TOR yeast. S. cerevisiae s288c, 520 nm autofluorescence, flow cytometry, 3 h; stronger effect = higher value; zero means same as solvent-only cells. fluorescence change (kMESF span) at 33 µM. 610 tested, under 10 active. AID 2757, 2010;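 active = fluorescence span over the dose series, or activity score, above about 33, limit read from the data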
* = called active by the depositor; ? = inconclusive; · = not tested or not shown; + = active, no number. An excerpt weighted towards active compounds, which were near 0.93% of everything screened.

SMILES	MEP2 TOR yeast	AGP1-GFP MLPCN	LAP4 TOR yeast	CIT2 TOR yeast	RPL19A-GFP yeast	Yeast autofluor	others
O=C(NC(=S)NNC(=O)c1ccccc1O)c1cccs1	100.5	95.5	91.0	91.5	109.7	·
Cc1cc(C)n(-c2nc(NC(C)(C)C)nc(NC(C)(C)C)n2)n1	101.7	110.5	96.2	107.9	107.3	·
CC(C)CC(=O)NC(=S)Nc1nc(-c2ccccc2)cs1	137.6	24.7	96.8	78.6	62.2	0	LAP4 cherry2=98.2;MEP2-GFP pick2=96.1;RPL19A GFP CP2=99.5;CIT2 GFP CP2=105.7;AGP1-GFP pick2=97.9
CC(=O)COc1ccc2c(C)c(C)c(=O)oc2c1	97.8	97.4	99.1	98.3	·	·
COc1ccccc1OCCn1c(C)c(C=O)c2ccccc21	107.0	105.5	99.1	104.2	102.0	·
Cc1ccc(S(=O)(=O)N2CCN(CCc3ccccc3)CC2)c(C)c1	107.7	102.4	100.3	104.2	101.3	·
CNC(=S)N(Cc1ccc(Cl)cc1)Cc1cccs1	99.1	94.7	95.5	87.2	94.3	·
COCCCn1c(C(=O)NCCN2CCOCC2)cc2c(=O)n3ccccc3nc21	?	97.5	104.0	94.7	?	·
CC1=CN2C(=N)/C(=C/c3ccc([N+](=O)[O-])o3)C(=O)N=C2S1	+	137.6	862.9*	62.5	226.2	·	LAP4 cherry2=+;MEP2-GFP pick2=+;RPL19A GFP CP2=717.6;CIT2 GFP CP2=+;AGP1-GFP pick2=243.1*
Cc1ccc(-c2nc(C=Nc3ccccc3)c(O)o2)cc1	100.6	97.7	112.7	90.5	102.9	·
CCOC(=O)c1c(C)[nH]c(C(=O)COC(=O)c2[nH]c(C)c(C(C)=O)c2C)c1C	107.4	108.0	109.7	112.7	103.4	·
O=c1[nH]c(NCc2ccccc2)nc2c1CCC2	99.2	98.5	100.2	97.3	96.8	·
COc1ccc(-c2cn(Cc3ccc4ccccc4c3)nn2)cc1	79.3	77.9	128.0	90.3	86.1	·
O=C(/C=C/c1ccccn1)c1cc(Br)ccc1O	79.8	66.6	212.3*	56.7	69.1	1.11
CC1CCN(C(=O)C(=O)c2cn(CC(=O)N3CCCC3)c3ccccc23)CC1	114.4	103.7	100.9	159.4*	95.5	·	LAP4 cherry2=99.2;MEP2-GFP pick2=101.3;RPL19A GFP CP2=98.5;CIT2 GFP CP2=109.9;AGP1-GFP pick2=96.7
CC1=NOC(=O)/C1=C\c1ccc(-c2cc(Cl)ccc2Cl)o1	93.9	54.9	167.4*	110.6	89.2	1.51
CC(C)[C@@]1(c2ccccc2)ON(c2ccccc2C(F)(F)F)C1=O	93.6	100.4	109.7	104.8	99.0	-0.2	LAP4 cherry2=105.2;MEP2-GFP pick2=96.1;RPL19A GFP CP2=102.1;CIT2 GFP CP2=104.3;AGP1-GFP pick2=97.1
O=c1c2c([N+](=O)[O-])cc([N+](=O)[O-])cc2sn1-c1ccc(Br)cc1	78.1	11.6	62.3	37.5	32.0*	·	LAP4 cherry2=107.2;MEP2-GFP pick2=96.1;RPL19A GFP CP2=94.4;CIT2 GFP CP2=102.9;AGP1-GFP pick2=99.5
O=C1NC(=O)/C(=C\c2ccc(OCc3cccc([N+](=O)[O-])c3)cc2)N1	102.4	107.3	101.2	111.3	100.7	·
COCCNc1nc(C)cc(-c2cc(C(=O)NCc3ccccc3)on2)n1	355.8*	119.7	229.5*	117.6	70.4	·	LAP4 cherry2=101.0;MEP2-GFP pick2=101.5;RPL19A GFP CP2=99.0;CIT2 GFP CP2=100.7;AGP1-GFP pick2=98.4
CCCC1(c2ccccc2)NC(=O)N(CC(=O)Nc2cc(OC)cc(OC)c2)C1=O (centres undefined)	103.3	93.4	98.0	100.7	101.3	·
O=C(OCc1cnc(Cl)s1)c1ccccc1Cl	96.9	74.6	100.3	84.3	94.8	·
Oc1c(Br)cc(Br)cc1C=Nc1ccc2[nH]ncc2c1	91.7	80.2	183.9*	79.6	70.3	1.01
Cc1ccc(-c2nc(N)c3c(-c4ccc(C)cc4)nn(C(C)(C)C)c3n2)cc1	100.0	96.1	98.1	95.2	100.8	0.1	LAP4 cherry2=112.2;MEP2-GFP pick2=120.5;RPL19A GFP CP2=105.5;CIT2 GFP CP2=132.1;AGP1-GFP pick2=98.6
O=C(c1cc(-c2ccc(F)cc2)nc2ccccc12)N1CCN(C2CCS(=O)(=O)C2)CC1 (centres undefined)	97.2	98.3	98.8	95.9	97.0	·
SMILES	MEP2 TOR yeast	AGP1-GFP MLPCN	LAP4 TOR yeast	CIT2 TOR yeast	RPL19A-GFP yeast	Yeast autofluor	others
O=C(/C=C/c1ccc(O)cc1)c1ccc(O)cc1O	99.8	96.7	112.2	105.2	104.8	·
CCCN1CCc2c(sc(NC(=S)NC(=O)c3ccccc3)c2C#N)C1	129.1	100.5	139.4	157.1*	112.2	1.61
COC(=O)/C(=C/c1c[nH]c2ccccc12)NC(C)=O	113.2	108.4	100.1	115.2	107.0	·
Cc1c(/C=N/NC(=O)c2cc(Br)ccc2O)c(=O)n(C)c(=O)n1C	105.5	104.0	100.1	103.9	102.5	·
Cc1cccc(/C=C/C(=O)c2ccc([N+](=O)[O-])o2)c1	83.5	61.0	175.5*	79.9	89.7	9.72	LAP4 cherry2=247.5*;MEP2-GFP pick2=150.2*;RPL19A GFP CP2=93.1;CIT2 GFP CP2=157.1*;AGP1-GFP pick2=101.9
CC(C)[C@]1(c2ccc(Cl)cc2)ON(c2ccccc2C(F)(F)F)C1=O	99.2	99.8	107.1	106.0	95.5	-0.1	LAP4 cherry2=102.2;MEP2-GFP pick2=94.3;RPL19A GFP CP2=100.8;CIT2 GFP CP2=105.7;AGP1-GFP pick2=99.7
N/C(Cc1ccc(Cl)cc1Cl)=N\OC(=O)c1cccs1	110.9	46.7	217.2*	130.2	77.0	1.42	LAP4 cherry2=197.4*;MEP2-GFP pick2=158.9*;RPL19A GFP CP2=83.9;CIT2 GFP CP2=186.3*;AGP1-GFP pick2=74.8
O=C1Nc2ccccc2/C1=C/c1cnc(-c2ccccc2)[nH]1	183.8*	116.1	169.2*	161.3*	119.9	·	LAP4 cherry2=111.2;MEP2-GFP pick2=141.5;RPL19A GFP CP2=102.5;CIT2 GFP CP2=133.5;AGP1-GFP pick2=99.8
CCOc1ccc2oc(C(=O)NNC(=O)c3csc(N4CCOCC4)n3)c(C)c2c1	88.6	90.6	91.0	98.3	92.8	·

Source: PubChem BioAssay (NMMLSC)
